{"source": "PubChem BioAssay AID602393", "about": "(Broad Institute, 2012)", "note": "About 7,000 (2%) of roughly 350,000 compounds were called active. What follows is part of a selection rich in actives, with near analogues and random picks from the rest. A number with no mark means an inactive call. Cut-off read from the data, not from the text of the source: active = activation above about 40%; inconclusive = no clear call, values can overlap the other calls; inactive = below that."}
{"test": "raisers of Bmi1 knock-in reporter signal – mouse ES cells, Bmi1 luciferase knock-in, single point, esBAF inhibitor project, primary screen (AID 602393);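 note: 0% = median of the plate's neutral control wells and 100% = double that signal; a rise in the Bmi1 reporter signal indicates esBAF inhibition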", "conditions": "24 h, at 12.5 µM, active compounds read high, 100% = twice the neutral-well signal"}
{"smiles": "O=C(Nc1ccc(Cl)cc1)N1C[C@@H]2[C@H](c3ccccc31)[C@@H](CO)N2C(=O)c1cccnc1", "reporter increase": "13.8%"}
{"smiles": "COc1ccc(-n2nc(C(=O)NCC(=O)N3CCN(c4ccccc4OC)CC3)c3ccccc3c2=O)c(OC)c1", "reporter increase": "30.3%"}
{"smiles": "O=C(NCCNc1ccc([N+](=O)[O-])cc1Cl)c1ccccc1F", "reporter increase": "7.96%"}
{"smiles": "CCCNC(=O)[C@@H]1[C@@H](CO)[C@@H]2Cn3c(ccc(-c4cccc(OC)c4)c3=O)[C@H]1N2C(=O)NCCC", "reporter increase": "1.23%"}
{"smiles": "C/C=C/c1cnc2c(c1)C(=O)N([C@@H](C)CO)C[C@H](C)[C@H](CN(C)C(=O)CN1CCOCC1)O2", "reporter increase": "1.11%"}
{"smiles": "CN1C[C@H]2[C@@H](c3ccccc31)[C@@H](CO)N2C(=O)Nc1ccccc1", "reporter increase": "3.76%"}
{"smiles": "CCOc1cccc2cc(C(=O)OCC(=O)Nc3c(C)cccc3CC)c(=O)oc12", "reporter increase": "50.3% (active)"}
{"smiles": "C=CCNC(=O)c1ccc2c3n(nc2c1)-c1ccc(C)cc1CO3", "reporter increase": "56.5% (active)"}
{"smiles": "N#CC(=C1CCCC1)c1nc(-c2ccc(Cl)cc2)cs1", "reporter increase": "58.5% (active)"}
{"smiles": "C[C@H](NC(=O)C[C@@H]1C[C@@H]2c3cc(NC(=O)Nc4ccc(C(F)(F)F)cc4)ccc3O[C@@H]2[C@H](CO)O1)c1ccccc1", "reporter increase": "-3.56%"}
{"smiles": "O=C(C[C@H]1CC[C@@H]2[C@H](COC[C@@H](O)CN2Cc2cc(F)cc(F)c2)O1)NC1CCC1", "reporter increase": "2.1%"}
{"smiles": "CCN(c1cccc(C)c1)S(=O)(=O)c1ccc(-c2coc(C)n2)cc1", "reporter increase": "2.04%"}
{"smiles": "O=C(Nc1ccc(Sc2ccc(Br)cc2)cc1)c1ccco1", "reporter increase": "30.7%"}
{"smiles": "CC(=O)N1CCN(CC(=O)Nc2ccc(C)c(F)c2)CC1", "reporter increase": "-6.19%"}
{"smiles": "CCS(=O)(=O)N1[C@H](C#N)[C@H](c2ccc(-c3cccc(F)c3)cc2)[C@@H]1CO", "reporter increase": "2.95%"}
{"smiles": "COc1ccc(C(O)c2nc(-c3ccc4c(c3)OCO4)cs2)cc1", "note": "(stereo not given)", "reporter increase": "11.6%"}
{"smiles": "C/C=C/c1ccc([C@H]2[C@@H](CO)N(C(=O)Cc3ccncc3)[C@@H]2CNC(C)=O)cc1", "reporter increase": "-0.088%"}
{"smiles": "COc1cc(NC(=O)CCNC(=O)Cn2ccc3ccccc3c2=O)cc(OC)c1OC", "reporter increase": "52.2% (active)"}
{"smiles": "Cc1ccc(-c2cnc3c(c2)C(=O)N([C@H](C)CO)C[C@@H](C)[C@@H](CN(C)C(=O)CN(C)C)O3)cc1", "reporter increase": "-1.4%"}
{"smiles": "CC(C)Sc1ncnc2c1cnn2-c1ccccc1", "reporter increase": "19%"}
{"smiles": "CCc1sc(C(=O)N2CCN(CC(=O)Nc3cccc(F)c3)CC2)cc1C", "reporter increase": "79.7% (active)"}
{"smiles": "O=C(Nc1ccccc1C(=O)Nc1ccncc1)c1ccc([N+](=O)[O-])cc1", "reporter increase": "-2.66%"}
{"smiles": "CN(Cc1ccccc1)C(=O)CSc1nc2ccccc2[nH]1", "reporter increase": "36%"}
{"smiles": "COc1ccc(NC(=O)N(C)C[C@H]2OCCCC[C@@H](C)Oc3ccc(NS(=O)(=O)c4ccc(F)cc4)cc3C(=O)N([C@@H](C)CO)C[C@@H]2C)cc1", "reporter increase": "1.41%"}
{"smiles": "Cc1noc(C)c1NC(=O)N(C)C[C@@H]1Oc2ccc(NS(=O)(=O)c3ccc(Cl)cc3)cc2C(=O)N([C@@H](C)CO)C[C@H]1C", "reporter increase": "-6.44%"}
{"smiles": "Cc1ccccc1S(=O)(=O)NCC[C@@H]1CC[C@H](NC(=O)C2CCC2)[C@@H](CO)O1", "reporter increase": "-0.558%"}
{"smiles": "CC(c1ccccn1)N(C)C(=O)c1ccc2nc(Cc3cccc(Cl)c3)oc2c1", "note": "(stereo not given)", "reporter increase": "73.4% (active)"}
{"smiles": "CCOC(=O)c1c(C)nc2c(c1C)c(=O)oc1ccccc12", "reporter increase": "43.1% (active)"}
{"smiles": "CC(=O)Nc1ccc2c(c1)C(=O)N(C)[C@@H]1CC[C@H](CC(=O)NCc3ccccc3)O[C@H]1CO2", "reporter increase": "-6.55%"}
{"smiles": "C[C@@H]1CN([C@H](C)CO)C(=O)Cc2cc(NS(=O)(=O)c3ccc(Cl)cc3)ccc2O[C@@H]1CN(C)C", "reporter increase": "-0.489%"}
{"smiles": "C[C@@H]1CN([C@H](C)CO)C(=O)CCCn2nncc2CO[C@@H]1CN(C)Cc1ccc2c(c1)OCCN2C", "reporter increase": "-3.86%"}
{"smiles": "CC(=O)NC(c1cccc(F)c1)c1nc(-c2cccc(F)c2)cs1", "note": "(stereo not given)", "reporter increase": "1.42%"}
{"smiles": "C[C@@H]1CN([C@@H](C)CO)C(=O)c2cc(NC(=O)Nc3ccc4c(c3)OCO4)ccc2O[C@@H](C)CCCCO[C@@H]1CN(C)C(=O)Nc1ccc2c(c1)OCO2", "reporter increase": "64.3% (active)"}
{"smiles": "Cc1ccc(S(=O)(=O)NCC[C@H]2CC[C@@H](NC(=O)C3CCOCC3)[C@@H](CO)O2)cc1", "reporter increase": "-2.84%"}
{"smiles": "COc1cccc(N(CC(=O)Nc2cccc(F)c2)S(C)(=O)=O)c1", "reporter increase": "-2.9%"}
{"smiles": "C[C@H](CO)N1C[C@H](C)[C@@H](CN(C)C(=O)Nc2ccc3c(c2)OCO3)OCCCC[C@H](C)Oc2ccc(NC(=O)Nc3ccc(F)cc3)cc2C1=O", "reporter increase": "4.31%"}
{"smiles": "C[C@@H](O)C#Cc1ccc2c(c1)O[C@@H](CN(C)C)[C@@H](C)CN([C@@H](C)CO)S2(=O)=O", "reporter increase": "-2.61%"}
{"smiles": "CCCC(=O)Nc1nc2ccc(NC(=O)c3c(F)c(F)c(OC)c(F)c3F)cc2s1", "reporter increase": "-33%"}
{"smiles": "Cc1cccc(N2O[C@H]3C=CC2CCCC3)n1", "reporter increase": "56.9% (active)"}
{"smiles": "O=C(c1cc2c(s1)CCC2)N1CCN(c2ccccc2)CC1", "reporter increase": "6.19%"}
{"smiles": "N#CCSc1nc(-c2ccccc2)nc2ccc(F)cc12", "reporter increase": "-3.61%"}
{"smiles": "Clc1ccccc1-c1cc(COc2ccc3ccccc3c2)no1", "reporter increase": "9.3%"}
{"smiles": "C#CCSc1nnc(-c2sc3ccccc3c2Cl)o1", "reporter increase": "51% (active)"}
{"smiles": "CCn1c(SCC(=O)N(C)C2CCS(=O)(=O)C2)nnc1-c1cccs1", "note": "(stereo not given)", "reporter increase": "-1.83%"}
{"smiles": "Cn1cnc(S(=O)(=O)N2C[C@@H](O)COC[C@H]3O[C@H](CC(=O)N4CCN(c5ccccc5)CC4)CC[C@@H]32)c1", "reporter increase": "0.849%"}
{"smiles": "C[C@@H]1CN([C@H](C)CO)C(=O)c2cc(-c3cccc(C#N)c3)cnc2O[C@H]1CN(C)C(=O)C1CCC1", "reporter increase": "-9.7%"}
{"smiles": "C[C@@H]1CN([C@H](C)CO)C(=O)Cc2cc(NC(=O)CCCN(C)C)ccc2O[C@H]1CN(C)CC1CCCCC1", "reporter increase": "-2.32%"}
{"smiles": "CCOc1ccc2c(c1)C(c1ccc(C)cc1)=NNC(c1ccc(C)cc1)=N2", "reporter increase": "67.3% (active)"}
{"smiles": "COc1cc(-n2c(C)nc3cc(C(=O)NCc4ccco4)ccc32)cc(OC)c1OC", "reporter increase": "-1.78%"}
{"smiles": "O=C(NCc1ccco1)c1sc2cccc(F)c2c1Cl", "reporter increase": "44% (active)"}
{"smiles": "C[C@@H]1CN([C@@H](C)CO)C(=O)c2cc(C#CCc3ccccc3)cnc2O[C@@H]1CN(C)C(=O)C1CCOCC1", "reporter increase": "-0.454%"}
{"smiles": "Cc1ccc(SCC(=O)NC(=O)NCc2ccco2)c(C)c1", "reporter increase": "-6.07%"}
{"smiles": "COC(=O)C[C@H]1CC[C@@H](NC(=O)c2ccccc2)[C@@H](CO)O1", "reporter increase": "-2.05%"}
{"smiles": "O=C(Cc1ccncc1)N[C@H]1CC[C@H](CCn2cc(-c3ccccc3F)nn2)O[C@@H]1CO", "reporter increase": "12.7%"}
{"smiles": "C[C@@H]1CCCCO[C@H](CN(C)C(=O)NC2CCCCC2)[C@H](C)CN([C@H](C)CO)C(=O)c2cc(NC(=O)Nc3ccc(F)cc3)ccc2O1", "reporter increase": "4.59%"}
{"smiles": "Cc1cc(C)cc(NC(=O)NC2CCCCCCC2)c1", "reporter increase": "15.2%"}
{"smiles": "N#C[C@H]1[C@@H](c2ccc(C3=CCCCC3)cc2)[C@@H](CO)N1C(=O)NC1CCCCC1", "reporter increase": "7.57%"}
{"smiles": "COc1ccc(-c2nc3ccccc3c(=O)n2CCc2ccc(O)cc2)cc1", "reporter increase": "9.53%"}
{"smiles": "CN1CCc2ccccc2C1Cc1ccccc1NC(=O)c1sc2ccccc2c1Cl", "note": "(stereo not given)", "reporter increase": "51%"}
{"smiles": "C1=C(CCNc2ncnc3c2cnn3-c2ccccc2)CCCC1", "reporter increase": "69.7% (active)"}
{"smiles": "COc1ccc(/C=N/Nc2nc3ccccc3o2)cc1OC", "reporter increase": "45.9% (active)"}
{"smiles": "CCC(=O)N1C[C@H](C)[C@H](OC)CN(C)C(=O)c2ccc(NC(=O)Nc3ccc(Cl)cc3)cc2OC[C@H]1C", "reporter increase": "4.13%"}
{"smiles": "O=C(C[C@H]1CC[C@H](NC(=O)c2ccncc2)[C@H](CO)O1)Nc1ccccc1", "reporter increase": "6.5%"}
{"smiles": "COc1ccc(C(=O)CCC(=O)Nc2cccnc2)c(OC)c1", "reporter increase": "-1.7%"}
{"smiles": "Cc1noc(C)c1-c1ccc(C(=O)NCc2ccncc2)c2occc12", "reporter increase": "8.81%"}
{"smiles": "CCC1C(=O)NCCN1C(=O)c1ccc2nc(Cc3ccc(OC)cc3)oc2c1", "note": "(stereo not given)", "reporter increase": "0.998%"}
{"smiles": "CCCN(CC1CC1)C(=S)NC(=O)c1ccccc1Br", "reporter increase": "-4.35%"}
{"smiles": "O=C(C[C@@H]1C[C@@H]2c3cc(NC(=O)C4CCOCC4)ccc3O[C@@H]2[C@@H](CO)O1)NC1CCCCC1", "reporter increase": "5.22%"}
{"smiles": "c1ccc2cc3[nH]c(CN4CCCCC4)nc3cc2c1", "reporter increase": "43.8% (active)"}
{"smiles": "O=C(COc1ccccc1Cl)N1CCCCCCC1", "reporter increase": "5.02%"}
{"smiles": "O=C(Nc1ccc(C(=O)NCc2ccccc2Cl)cc1)C1=CSCCO1", "reporter increase": "44% (active)"}
{"smiles": "CC(C)(C)NC(=O)Cn1nnc(-c2ccccc2Cl)n1", "reporter increase": "56.6% (active)"}
{"smiles": "Cn1c(=O)n(C)c2cc(C(=O)Nc3ccc(Br)cc3)ccc21", "reporter increase": "6.69%"}
{"smiles": "C[C@H]1CN([C@@H](C)CO)C(=O)CCCn2nncc2CO[C@H]1CN(C)Cc1ccc2c(c1)OCO2", "reporter increase": "0.657%"}
{"smiles": "C[C@@H]1CCCCO[C@@H](CN(C)C(=O)C2CCCCC2)[C@H](C)CN([C@H](C)CO)C(=O)c2cc(NC(=O)CCC(F)(F)F)ccc2O1", "reporter increase": "15.7%"}
{"smiles": "C[C@@H]1CCCCO[C@H](CN(C)S(=O)(=O)c2cccs2)[C@H](C)CN([C@@H](C)CO)C(=O)c2cc(NC(=O)Nc3ccc4c(c3)OCO4)ccc2O1", "reporter increase": "3.42%"}
{"smiles": "COC(=O)C[C@H]1CC[C@H](NC(=O)c2ccccc2)[C@@H](CO)O1", "reporter increase": "-1.98%"}
{"smiles": "O=C(c1ccccc1)N1C[C@@H]2[C@H](c3ccccc31)[C@@H](CO)N2Cc1cc(F)ccc1F", "reporter increase": "-1.5%"}
{"smiles": "O=C(O)C[C@@H]1C[C@@H]2c3cc(NC(=O)Nc4ccccc4)ccc3O[C@@H]2[C@H](CO)O1", "reporter increase": "2.21%"}
{"smiles": "CC(C)n1c(COc2ccccc2)nc2ccccc21", "reporter increase": "-1.17%"}
